# Source: PubChem (The Scripps Research Institute Molecular Screening Center)
# Compounds with a hit are over-represented: about 3.5% of the library has one in this group of screens.
# MITF inh: inhibitors of human MITF | O75030 | AlphaScreen MITF homodimerization, bead proximity signal | inhibition, % at 2.6 µM | 0.91% of 650,000 active; in the data active = inhibition above about 50%;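 note: 0% = vehicle wells with protein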
# TEAD-YAP inh: TEAD-YAP interaction inhibition; HEK-TIYL cells, TEAD-Gal4/YAP UAS-luciferase luminescence; inhibition, % at 9.12 µM; 1.4% of 640,000 active; in the data active = inhibition above about 32%;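 note: 0% = median of test compound wells and 100% = reference inhibitor wells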
# FBW7 act: activators of human E3 ligase FBW7; AlphaScreen FBW7–phospho-cyclin E peptide binding, activator screen; normalized activity (activation), % at 26.1 µM; 0.13% of 650,000 active; AID 1259310; in the data active = normalized activity above about 1.9%;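 note: purified mutant Fbw7 with reduced substrate affinity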
# Target sequence (Q969H0 whole entry, looked up): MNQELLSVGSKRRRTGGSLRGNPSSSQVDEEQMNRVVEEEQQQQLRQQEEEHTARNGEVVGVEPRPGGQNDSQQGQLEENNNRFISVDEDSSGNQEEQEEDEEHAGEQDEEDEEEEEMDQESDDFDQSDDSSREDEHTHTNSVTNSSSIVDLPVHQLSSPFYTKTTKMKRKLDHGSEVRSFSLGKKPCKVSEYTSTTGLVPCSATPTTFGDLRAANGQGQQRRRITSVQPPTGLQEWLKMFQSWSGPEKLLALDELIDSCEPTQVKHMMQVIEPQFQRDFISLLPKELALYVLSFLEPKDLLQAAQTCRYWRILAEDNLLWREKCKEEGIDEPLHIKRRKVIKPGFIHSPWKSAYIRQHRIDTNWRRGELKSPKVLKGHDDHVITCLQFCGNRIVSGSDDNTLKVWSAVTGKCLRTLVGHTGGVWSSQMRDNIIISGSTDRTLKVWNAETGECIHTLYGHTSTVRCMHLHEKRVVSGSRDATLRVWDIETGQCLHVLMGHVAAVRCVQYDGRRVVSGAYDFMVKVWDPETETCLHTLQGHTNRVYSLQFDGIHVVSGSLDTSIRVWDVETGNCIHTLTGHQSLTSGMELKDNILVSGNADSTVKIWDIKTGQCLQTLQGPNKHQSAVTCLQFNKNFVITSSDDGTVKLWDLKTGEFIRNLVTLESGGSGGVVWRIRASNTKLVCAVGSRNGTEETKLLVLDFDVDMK
# GPR151 ag: activators of human GPR151; PathHunter beta-arrestin GPR151 cells, luminescence; activation, % at 11.2 µM; AID 1508602; 1% of 650,000 active; Q8TDV0; in the data active = activation above about 4.9%;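 note: 0% = median of compound wells and 100% = cells with positive control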
# MITF inh conf: human MITF inhibition, confirmation; inhibition, % at 2.6 µM; shares compounds with MITF inh; AlphaScreen MITF homodimerization, biotin/His-MITF beads; 16% of 4,700 active; AID 1259372;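 active = inhibition above a cutoff derived from the DMSO control wells, cut at about 28% in these data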;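 note: 0% = MITF dimer wells with DMSO only; inhibitors lower the bead chemiluminescence by keeping MITF from dimerizing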
# AS interf DR: AlphaScreen optical interference, dose response counter-screen. IC50, µM. shares compounds with MITF inh. 6% of 480 active. AlphaScreen optical interference counterscreen, cell-free; call rule not given here
# AS interf ctr: counter-screen: compounds optically interfering with AlphaScreen | inhibition, % at 2.6 µM | AID 1259376 | LysRS AlphaScreen counterscreen, signal interference, triplicate | shares compounds with MITF inh | 7.6% of 4,700 active;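 active = inhibition above a cutoff derived from the DMSO control wells, cut at about 30% in these data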
# * = called active by the depositor; nt = no result shown.
SMILES,MITF inh,TEAD-YAP inh,FBW7 act,GPR151 ag,MITF inh conf,AS interf ctr,others
CCc1ccc(CN2CCN(Cc3cc(OC)ccc3OC)CC2)cc1,65*,2,0,-2,11,17,
CN(C)S(=O)(=O)c1ccc(C(=O)Nc2ncnc3c2CCC3)cc1,55*,9,1,0,5,-8,
COC(=O)Cc1ccc(NC(=S)Nc2cc(OC)ccc2OC)cc1,6,-8,0,-1,nt,nt,
CS(=O)(=O)Nc1ccc(C(=O)NCc2ccccn2)cc1,70*,-5,1,1,-6,-8,
CCC[C@@H]1NC(=O)[C@H]2CN(Cc3cnn(-c4ccccc4OC)c3)CCN2C1=O,51*,-2,1,1,-3,-2,
CC(C)CN1C(=O)CCC1CCNCCOc1ccccc1 (stereo unspecified),14,1,0,-1,nt,nt,
CCC(Sc1ccccc1C(=O)O)C(=O)O (stereo unspecified),11,11,0,0,nt,nt,
COc1ccc(NC2CC(=O)N(c3ccc(OC)cc3)C2=O)cc1 (stereo unspecified),-5,0,0,-2,nt,nt,
COc1ccc(CN2CCN(Cc3ccc(F)cc3)CC2)c(OC)c1OC,60*,1,0,0,2,7,
O=c1cc(-c2ccccn2)[nH][nH]1,114*,-50,-1,-3,110*,101*,
O=C(CCCC(=O)OCC(=O)c1ccc(Br)cc1)Nc1ccc(F)cc1,11,3,0,2,nt,nt,
Cc1nc2c(C(=O)NCCc3ccccc3)c[nH]n2c(=O)c1Cl,15,0,0,-1,nt,nt,
Cc1c(NC(=O)C(C)OC(=O)c2cc3c(s2)CCC3)c(=O)n(-c2ccccc2)n1C (stereo unspecified),80*,8,0,-1,80*,10,AS interf DR=>6.7
COc1ccccc1NC(=O)N1CCN(C)CC1,52*,8,0,-1,9,10,
COc1ccc(N2CCOCC2)cc1Nc1cc(Nc2ccccn2)c(C(F)(F)F)cn1,19,-2,0,-1,nt,nt,
COc1cccc(CN2CCN(S(=O)(=O)c3ccccc3[N+](=O)[O-])CC2)c1,66*,-2,0,0,9,11,
c1ccc(OCc2nc3ccccc3n2CC2CCN(Cc3ccccn3)CC2)cc1,90*,5,-1,0,15,23,
COc1cccc(CN2CCC(C(=O)NC3CCCCCC3)CC2)c1,65*,5,0,0,15,18,
COc1ccc(/C=C/C(=O)N2CCN(c3ncccn3)CC2)cc1OC,1,7,0,-1,nt,nt,
CCc1c(C)nc2c(C(=O)NCCc3ccccc3)c[nH]n2c1=O,1,3,0,4,nt,nt,
COc1ccc(OC)c(CN2CCN(C/C=C/c3ccccc3)CC2)c1,81*,5,0,3,4,18,
COCCNCCCOc1ccc(C(C)(C)c2ccccc2)cc1,85*,10,0,-1,2,7,
Cc1cccc(C)c1OCCOCCNCCN,55*,-1,0,0,-12,0,
O=C1NC(c2ccccc2)=N/C1=C/c1ccccc1,-6,-12,0,-1,nt,nt,
O=C1N[C@@H](COCc2ccccc2)C(=O)N2CCN(C(=O)NC3CCCCC3)C[C@H]12,72*,-1,0,2,68*,-4,AS interf DR=>6.5
SMILES,MITF inh,TEAD-YAP inh,FBW7 act,GPR151 ag,MITF inh conf,AS interf ctr,others
COc1ccc(CCNc2nc(-c3c(C)nn(C)c3C)nc3c2ncn3-c2ccsc2)cc1,5,-6,0,3,nt,nt,
Cc1cc(=O)n2c(-c3cccc(NC(=O)C4CCCO4)c3)csc2n1 (stereo unspecified),-8,-1,0,0,nt,nt,
Cc1nc2ccccc2nc1N/N=C/c1ccc(O)c(C)c1O,-1,-14,0,-1,nt,nt,
CCCC(=O)Nc1ccc(OC)c(Cl)c1,16,-2,0,-3,nt,nt,
COc1ccc(-n2nc3ccc(NC(=O)COc4cc(C)ccc4C(C)C)cc3n2)cc1,13,-1,0,-1,nt,nt,
COc1ccc(OC)c(CN2CCN(S(C)(=O)=O)CC2)c1,60*,12,0,-1,11,11,
COc1cccc(OC)c1C(=O)N1CCN(Cc2ccccc2Br)CC1,63*,10,0,1,2,7,
CC1CN(C2CCN(Cc3ccc(Br)cc3)CC2)CC(C)O1 (stereo unspecified),46,5,0,2,nt,nt,
Cc1cc(C)nc(SCc2cc(=O)c(OC(=O)C3(c4ccc(Cl)cc4)CCCC3)co2)n1,102*,0,0,-1,3,-7,
Cn1cccc1/C=C1\Cc2ccccc2C1=O,2,-28,0,-4,nt,nt,
O=C(O)c1ccc(-n2c(=S)[nH]c3ccc(F)cc3c2=O)cc1,-1,7,0,-2,nt,nt,
COc1ccc(CN2CCN(C3CCCC(C)C3)CC2)c(OC)c1OC (stereo unspecified),54*,-6,0,2,9,13,
CC1=C(C(=O)OCC2CCCO2)C(c2cccc(Br)c2)NC(=O)N1 (stereo unspecified),-10,-1,0,2,nt,nt,
COc1cccc(C(=O)N2CCN(Cc3ccc(OC)cc3OC)CC2)c1,53*,6,1,0,-2,-3,
COc1ccc(CN2CCC(C(=O)N3CCOCC3)CC2)c(OC)c1,56*,-8,0,1,11,7,
CCCCN(CCCC)CC(O)COc1ccccc1[N+](=O)[O-] (stereo unspecified),-7,1,0,2,nt,nt,
c1ccc(Oc2ccc(Nc3nccn4c(-c5ccoc5)cnc34)cc2)cc1,-4,-4,0,2,nt,nt,
CCOC(=O)c1sc(NC(=O)c2nn3c(c2Cl)NC(c2cccs2)CC3C(F)(F)F)c(C(=O)OCC)c1C (stereo unspecified),68*,-9,0,2,-9,-8,
Clc1ccc2c(c1)CC(c1nc(Nc3cncnc3)c3ccccc3n1)CO2 (stereo unspecified),51*,2,0,0,55*,3,AS interf DR=>6.5
CCOc1ccc(CN2CCN(Cc3cccnc3)CC2)cc1,55*,2,0,1,35*,9,AS interf DR=>5.8
COCc1cc(C)nc2sc3c(=O)n(-c4cccc(C)c4)nnc3c12,9,-5,0,-1,nt,nt,
CCN(CC)C(=O)C1CCCN(c2nccc(NCCCN3CCCC3=O)n2)C1 (stereo unspecified),2,8,0,0,nt,nt,
CCc1ccc(OCCNc2nc(C)c(Br)c(=O)[nH]2)cc1,16,10,1,-1,nt,nt,
CCS(=O)(=O)N1CCN(Cc2c[nH]c3ccccc23)CC1,51*,12,0,-2,5,10,
O=c1[nH]c(=O)n(-c2ccccc2)c(O)c1C=Nc1cccc(O)c1,20,-7,0,-1,nt,nt,
CCOC(=O)c1c(NC(=O)CN(C)C)sc(C)c1C,5,6,0,0,nt,nt,
COc1cccc(CN2CCN(C(=O)c3cccc(Cl)c3)CC2)c1,58*,0,0,0,11,15,
O=C(CSc1cccc2cccnc12)Nc1ccc(OC(F)(F)F)cc1,17,-2,0,0,nt,nt,
